Compound activity deposited in PubChem by NMMLSC.
RGS7-Gao reg – human RGS7-Galphao interaction regulation | AID 1439 | P09471 | 0.35% of 220,000 active | Multiplexed bead flow cytometry, RGS7-Galphao binding; actives lie on both sides | binding response (% of control), % at 10 µM; in the data active = binding response below about 49% or above about 150%; inconclusive = no clear call, values can overlap the other calls; inactive = in between;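 note: fluorescent Galphao held in activated GDP-AlF4 state binding bead-coupled RGS7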
Target sequence (P09471 whole entry, looked up): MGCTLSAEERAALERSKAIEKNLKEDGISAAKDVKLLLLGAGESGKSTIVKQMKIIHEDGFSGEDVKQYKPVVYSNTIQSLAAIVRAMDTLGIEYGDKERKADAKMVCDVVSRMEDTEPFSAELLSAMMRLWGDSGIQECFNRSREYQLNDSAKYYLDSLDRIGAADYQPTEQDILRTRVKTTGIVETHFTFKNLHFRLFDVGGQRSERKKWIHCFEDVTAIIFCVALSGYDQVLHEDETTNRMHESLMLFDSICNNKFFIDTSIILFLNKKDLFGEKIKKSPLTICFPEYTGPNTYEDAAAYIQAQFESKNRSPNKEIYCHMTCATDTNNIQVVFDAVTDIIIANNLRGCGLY
Avidin bead fluor – compound fluoresces at 488/530 nm on avidin beads; compound fluorescence 488/530 nm, flow cytometry; hits give high values; fluorescence (KMESF) at 10 µM; 0.38% of 220,000 active; AID 1775; in the data active = fluorescence above about 47
GSH bead fluor – compound fluoresces at 488/530 nm on GSH beads; GSH beads flow cytometry, compound fluorescence 488/530 nm; hits give high values; fluorescence (KMESF) at 10 µM; 0.25% of 190,000 active; in the data active = fluorescence above about 89;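 note: glutathione beads carrying GST-tagged Bcl family fusion proteins plus one bare bead set; values are compound well signal with DMSO vehicle wells as background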
RGS4-Gao reg – human RGS4-Galphao interaction regulation; binding response (% of control), % at 10 µM; Multiplexed bead flow cytometry, RGS4-Galphao binding; actives lie on both sides; 0.33% of 220,000 active; P09471; in the data active = binding response below about 49% or above about 150%; inactive = in between;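 note: fluorescent Galphao activated with aluminum fluoride binding bead-coupled RGS4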
RGS16-Gao HTS – modulates binding between human RGS16 and Galphao; O15492+P09471; 0.38% of 220,000 active; binding response (% of control), % at 10 µM; AID 1441; bead-based flow cytometry RGS16-Galphao binding, fluorescence; actives lie on both sides;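 note: Galphao activated by GDP with aluminum fluoride before binding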
Target sequence (O15492 whole entry, looked up): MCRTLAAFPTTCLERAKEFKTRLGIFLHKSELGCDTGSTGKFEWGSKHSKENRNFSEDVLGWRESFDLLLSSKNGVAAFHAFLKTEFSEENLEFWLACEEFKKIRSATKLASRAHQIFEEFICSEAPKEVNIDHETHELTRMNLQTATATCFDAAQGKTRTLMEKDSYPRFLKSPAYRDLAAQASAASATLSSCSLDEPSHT
Target sequence (P09471 whole entry, looked up): as the sequence (P09471 whole entry, looked up) above
RGS8-Gao – human RGS8-Galphao interaction regulation | P09471 | multiplexed bead flow cytometry, RGS8-Galphao binding; actives lie on both sides | response (percent of control binding), % at 10 µM | 0.34% of 220,000 active; in the data active = response below about 60% or above about 140%; inactive = in between;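 note: Galphao activated as the GDP aluminium fluoride complex binding bead-coupled RGS8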
RGS4-Gao HTS – regulators of human RGS4-Galphao interaction. AID 1504. RGS4–Galpha-o binding response, % at 10 µM. shares compounds with RGS16-Gao HTS. 99% of 1,600 active. multiplexed bead flow cytometry, RGS–Galpha-o binding;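 note: fluorescently labeled Galpha-o bound to GDP with aluminium fluoride binding biotinylated RGS beads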
Biotin-avidin – interferes with biotinylated probe binding to avidin beads; shares compounds with RGS16-Gao HTS; 1,700 tested, under 10 active; streptavidin beads, fluorescein-biotin binding, flow cytometry; inhibition, % at 10 µM;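 active = inhibition above 50%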;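 note: median green fluorescence of gated singlet beads compared with DMSO control wells; 0% = DMSO wells and 100% = complete loss of bead fluorescence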
RGS8-Gao single – confirmation of regulators of human RGS8-Galphao interaction; binding response (% of control), % at 10 µM; shares compounds with RGS16-Gao HTS; 3% of 1,700 active; bead-based flow cytometry RGS8-Galphao binding, fluorescence; actives lie on both sides; in the data active = binding response below about 72% or above about 130%; inactive = in between;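 note: Galphao activated as GDP AlF4 complex before binding bead RGS8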
RGS7-Gao confirm – RGS7-Galphao interaction regulation, single point confirmation; response (percent of control binding), % at 10 µM; 7.8% of 1,700 active; AID 1837; bead-based flow cytometry RGS7-Galphao binding; actives lie on both sides; shares compounds with RGS16-Gao HTS; in the data active = response below about 75% or above about 130%; inactive = in between;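 note: fluorescent Galphao activated with GDP and aluminum fluoride binding bead-coupled RGS7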
RGS16-Gao single – RGS16-Galphao interaction regulation, single point confirmation; shares compounds with RGS16-Gao HTS; bead-based flow cytometry, RGS16-Galphao binding; actives lie on both sides; response (% of control binding), % at 10 µM; 4% of 1,700 active; in the data active = response below about 74% or above about 130%; inactive = in between;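 note: Galphao activated as the GDP aluminium fluoride complex binding bead-coupled RGS16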
RGS4-Gao single – confirmation of regulators of human RGS4-Galphao interaction; shares compounds with RGS16-Gao HTS; binding response (% of control), % at 10 µM; RGS4-Galphao binding, multiplexed bead flow cytometry; actives lie on both sides; AID 1840; 4% of 1,700 active; in the data active = binding response below about 74% or above about 130%; inactive = in between
RGS19-Gao single – RGS19-Galphao interaction regulation, single point confirmation | shares compounds with RGS16-Gao HTS | bead-based flow cytometry RGS19-Galphao binding; actives lie on both sides | response (percent of control binding), % at 10 µM | 5% of 1,700 active | AID 1841; in the data active = response below about 50% or above about 160%; inactive = in between;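 note: 100% = no compound control and 0% = blank background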
Starred values were filed as active, the others as inactive; ? = inconclusive; / = not tested or not shown; [ ] = dose if it differs, or a comment. Only some compounds are listed: those with a hit (about 1.2% of all), similar ones and a draw of the others. Unless noted, the rule behind the calls is not given here.

SMILES | RGS7-Gao reg | Avidin bead fluor | GSH bead fluor | RGS4-Gao reg | RGS16-Gao HTS | RGS8-Gao | Biotin-avidin | RGS8-Gao single | RGS7-Gao confirm | RGS16-Gao single | RGS4-Gao single | RGS19-Gao single | others
CC(C)=NOC(=O)c1ccc(-c2ccccc2)cc1 | 101.8 | 13 | 8 | 99.4 | 107.0 | 100.8 | / | / | / | / | / | /
CCN(CC)c1ccc(NC(=O)c2ccco2)c(C)c1 | 99.8 | 8 | 19 | 99.0 | 90.3 | 96.3 | / | / | / | / | / | /
COC(=O)C(=C/C=C/N1CCOCC1)C(=O)OC | ? | 4 | / | 100.4 | 99.7 | 98.1 | / | / | / | / | / | /
c1ccc(-c2csc(-n3cccn3)n2)cc1 | 103.9 | 25 | 12 | 99.4 | 106.7 | 103.2 | / | / | / | / | / | /
COc1ccc(C(C)=O)cc1CSc1nnc(Nc2ccccc2)s1 | 100.8 | 14 | 3 | 102.2 | 108.6 | 102.6 | / | / | / | / | / | /
O=C(O)C1C2CCC(C2)C1C(=O)NCc1ccco1 (stereo unspecified) | 90.7 | 8 | 5 | 95.3 | 96.8 | 95.8 | / | / | / | / | / | /
C=C(C)CCC1(C)NC(=O)N(c2ccccc2)N1 (stereo unspecified) | ? | 1 | / | 41.3* | 52.0 | 78.8 | -0.5 | 96.9 | 95.3 | 96.3 | 96.1 | 93.3
Cc1ccc(C(=O)NNC(=O)c2ccc(C)cc2)cc1 | 109.0 | 25 | 11 | 103.9 | 111.3 | 105.8 | / | / | / | / | / | /
CCOC(=O)Cc1csc(NC(=O)CSc2nnc(-c3ccc(F)cc3)o2)n1 | 56.6 | 3 | 12 | 60.8 | -13.4* | 72.3 | -1.2 | 94.7 | 68.0* | 84.0 | 80.3 | 54.1 | RGS4-Gao HTS=60.8*
O=C(O)CCSc1ncnc2sc(-c3ccccc3)cc12 | ? | 86* | / | 262.4*[activator] | 235.7*[activator] | 114.0 | -0.4 | 98.1 | 101.1 | 98.3 | 100.3 | 112.6
CC(C)CC(=O)/C(=C\c1ccc(Cl)cc1Cl)n1cncn1 | 50.9 | -1 | 12 | 47.8* | -1.2 | 42.1* | 0.7 | 87.5 | 79.8 | 87.1 | 89.6 | 81.1
O=C(CN1C(=O)NC2(CCCCCCC2)C1=O)N1CCN(C(=O)c2ccco2)CC1 | 118.1 | 8 | 38 | 119.8 | 199.2*[activator] | 125.0 | -1.5 | 100.6 | 90.7 | 98.7 | 94.0 | 100.4 | RGS4-Gao HTS=119.8*
NC(=O)C1CCN(C(=O)Nc2csc3ccccc23)CC1 | ? | 5 | / | 93.0 | 97.8 | 74.7 | 1.2 | 99.9 | 101.2 | 100.7 | 102.7 | 114.7
CCCCN(C)C1=CC2=CC(=C(C#N)C#N)CCC2CC1 (stereo unspecified) | 163.7*[activator] | 68* | 57 | 146.5 | 167.0 | 106.3 | 0.9 | 111.6 | 205.9*[activator] | 157.2*[activator] | 153.9*[activator] | 293.1*[activator] | RGS4-Gao HTS=146.5*
Cc1ccc(/C=N/N=C2/NC(=O)CS2)o1 | 97.5 | 11 | 11 | 100.0 | 101.6 | 102.3 | / | / | / | / | / | /
CC(=O)Nc1ccccc1C(F)(F)F | ? | 2 | / | 21.9* | 29.6 | 47.7* | 0.9 | 106.5 | 113.3 | 105.4 | 107.7 | 96.4
CCOC(=O)CN(C(=O)CSc1nnc2c(n1)[nH]c1ccccc12)c1ccccc1 | 97.7 | 3 | 22 | 102.4 | 97.0 | 101.1 | / | / | / | / | / | /
CCC1(C)Cc2ccccc2-c2nc(NCCCO)n(-c3ccccc3)c(=O)c21 (stereo unspecified) | 118.0 | 9 | 12 | 112.4 | 220.5 | 126.5 | / | / | / | / | / | /
CCCCc1ccc(NC(=O)CN2NS(=O)(=O)c3ccccc3C2=O)cc1 | 88.0 | 5 | 12 | 86.6 | -6.9* | 81.2 | / | / | / | / | / | / | RGS4-Gao HTS=86.6*
CC1CC(OCC(O)C[N+]2(C)CCOCC2)CC(C)(C)C1 (stereo unspecified) | 20.9* | 5 | 14 | 21.9* | 17.1* | 30.0* | 0.1 | 107.8 | 105.6 | 108.8 | 104.7 | 109.1
O=C(CN1CCN(c2ccccc2O)CC1)NCCCc1ccccc1 | 99.5 | 12 | 10 | 99.4 | 102.2 | 102.4 | / | / | / | / | / | /
O=C(O)CCCN1C(=O)/C(=C/c2ccncc2)SC1=S | ? | 40 | / | 151.3*[activator] | 136.9 | 104.4 | -0.8 | 99.1 | 97.7 | 98.6 | 98.9 | 100.7
CCN(CC)S(=O)(=O)c1ccc(Cl)c(NC(=O)c2cc(Cl)cc(Cl)c2)c1 | 102.8 | 4 | 5 | 100.7 | 99.3 | 99.5 | / | / | / | / | / | /
COC(=O)c1cc(C)sc1NC(=O)c1cccnc1 | / | / | 46 | / | / | / | 2.5 | 99.6 | 101.3 | 98.9 | 100.3 | 99.2
N#CC1=C(N)C2=C(N3CCCCC3)CCCC2C1(C#N)C#N (stereo unspecified) | 101.9 | 4 | 5 | 102.0 | 117.7 | 107.4 | / | / | / | / | / | /
CCOc1ccc(-c2nn(-c3ccccc3)cc2/C=C2\SC(N)=NC2=O)cc1C | 15.8* | -2 | 20 | 22.4* | 1.8* | 12.4* | 2.8 | 102.0 | 101.5 | 102.5 | 101.4 | 102.7
COc1ccc2occ(C(=O)c3ccccc3)c2c1 | ? | 11 | 13 | 100.1 | 97.9 | 98.7 | / | / | / | / | / | /
